Reference: PubChem BioAssay (NCATS)
Values joined by “and” are separate entries in the source; they are usually repeats but may differ in a detail not shown here. Equal values may be shown once. Inconclusive results are not listed. Active and inactive are the calls of the source. Unless noted, calls come from the whole dose curve; as a rule, active = well fitted curve in the direction sought with a large enough effect; inconclusive = small, poorly fitted or top-dose-only effect, or another doubt; inactive = no such curve, though single readings can be large; an effect the other way counts as inactive or inconclusive.

Tests used:
[1] = MultiTox-Fluor Cytotoxicity Assay - LYMP1-001 - Dead Cells (AID 946);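 note: 0% = DMSO and 100% = tetraoctylammonium bromide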
Procedure, shortened: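 LYMP1-001 lymphoblastoid cells (2500/well) treated 16 h at 37 C. Dead-cell protease cleavage of bis-AAF-R110 read at Ex/Em 485/520. Normalized to DMSO and 15 uM tetraoctylammonium bromide; AC50 from Hill fits.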

[2] = MultiTox-Fluor Cytotoxicity Assay - LYMP1-002 - Live Cells (AID 955); note: % is set by controls: 0 for no effect and ±100 for the full control effect
Procedure, shortened: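 Read-out is live-cell protease activity (cell-permeant GF-AFC substrate, fluorescence Ex/Em=405/510), where a decrease indicates acute toxicity. Human lymphoblastoid cells were treated 16 hours at 37 C in a concentration series, and AC50 values came from standard Hill modelling.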

[3] = MultiTox-Fluor Cytotoxicity Assay - LYMP1-003 - Dead Cells (AID 961);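 note: 0% = DMSO and 100% = tetraoctylammonium bromide; nearly all actives have a fitted effect of over 70% in size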
Procedure, shortened: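 LYMP1-003 human lymphoblastoid cells (2500/well) exposed to compound 16 h at 37 C in complete medium; dead-cell protease read with bis-AAF-R110 fluorescence (Ex/Em 485/520) after 60 min at room temperature. Normalized to DMSO and 15 uM tetraoctylammonium bromide; AC50 from Hill fit.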

[4] = MultiTox-Fluor Cytotoxicity Assay - LYMP1-003 - Live Cells (AID 962);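 note: 0% = DMSO only and full loss = 92 µM tetraoctylammonium bromide; cytotoxic hits lower the live-cell protease signal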
Procedure, shortened: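 qHTS, 1536-well; 2500 cells/well LYMP1-003; 5 hr 37 C settle; cpd 16 hr 37 C; MultiTox-Fluor reagent 60 min RT; live-cell protease fluor. 405/510; Hill-fit AC50; tetraoctylammonium bromide pos. ctrl.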

[5] = Cell Viability - LYMP1-003 - Assay at 40 hr (AID 964); note: series mostly up to about 92 µM; % is set by controls: 0 for no effect and ±100 for the full control effect; nearly all actives have a fitted effect of over 60% in size
Procedure, shortened: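 Cells were seeded at 2500 per well and incubated 5 hr at 37 C. Compounds were added across a concentration series and left 40 hr at 37 C. CellTiter-Glo was added for 30 min at room temperature before luminescence reading.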

[6] = Cell Viability - LYMP2-011 (AID 969);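 note: 0% = DMSO only and full inhibition = 92 µM tetraoctylammonium bromide; nearly all actives have a fitted effect of over 60% in size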
Procedure, shortened: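 2500 cells/well, 5 hr 37 C; compound added, 24 hr 37 C; CellTiter-Glo 30 min RT; luminescence. qHTS concentration-response, Hill-equation AC50. Tetraoctylammonium bromide positive control.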

[7] = Cell Viability - LYMP2-013 (AID 970);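 note: series mostly up to about 92 µM; 0% = DMSO only and full inhibition = tetraoctylammonium bromide control; nearly all actives have a fitted effect of over 55% in size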
Procedure, shortened: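 qHTS; 2500 lymphoblastoid cells/well; 5 hr 37 C settle; cpd 24 hr 37 C; CellTiter-Glo, 30 min RT; luminescence. AC50 = Hill fit.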

[8] = Cell Viability - LYMP2-017 (AID 972); note: series mostly up to about 92 µM; % is set by controls: 0 for no effect and ±100 for the full control effect; nearly all actives have a fitted effect of over 55% in size
Procedure, shortened: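 2500 cells/well, 5 h 37 C; cpd 24 h 37 C in complete medium; CellTiter-Glo, 30 min RT; luminescence (ATP). AC50 via Hill fit, qHTS.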

[9] = Cell Viability - LYMP2-002 (AID 977);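 note: series mostly up to about 92 µM; compound exposure lasted 24 h at 37 °C; plate controls were DMSO only for no effect and 92 µM tetraoctylammonium bromide for full effect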
Procedure, shortened: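 Human lymphoblastoid LYMP2-002 cells, 2500 per well, exposed to compounds for 24 h at 37 C in complete medium; viability read as intracellular ATP by CellTiter-Glo luminescence, AC50 from Hill fits.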

[10] = Cell Viability - LYMP2-006 (AID 978); note: series mostly up to about 92 µM; % is set by controls: 0 for no effect and ±100 for the full control effect; nearly all actives have a fitted effect of over 60% in size
Procedure, shortened: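 Human lymphoblastoid cells, 2500 per well, were preincubated 5 hr at 37 C, then exposed to compounds for 24 hr at 37 C in complete medium. Viability was read as intracellular ATP by CellTiter-Glo luminescence; AC50 from Hill-equation fits of qHTS concentration-response data.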

[11] = Cell Viability - LYMP2-007 (AID 979);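 note: cells exposed to compound for 24 h before reading; 0% = DMSO only and the negative end = 92 µM tetraoctylammonium bromide; nearly all actives have a fitted effect of over 60% in size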
Procedure, shortened: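 Luminescent ATP signal (CellTiter-Glo) serves as the viability read-out after 24 hr compound treatment of lymphoblastoid cells in complete medium at 37 C. Concentration-response data were fitted to the Hill equation to give AC50 values.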

[12] = Cell Viability - LYMP2-010 (AID 981); note: % is set by controls: 0 for no effect and ±100 for the full control effect; nearly all actives have a fitted effect of over 55% in size
Procedure, shortened: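 Luminescent ATP signal (CellTiter-Glo) served as the viability read-out. Cells of the human lymphoblastoid line were treated with compound over a concentration range for 24 hours at 37 C, and AC50 values came from Hill-equation modeling.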

[13] = Cell Viability - LYMP2-012 (AID 982);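 note: cellular ATP by luciferase luminescence where a drop means cytotoxicity; cells exposed to compound for one day before reading; 0% = DMSO only and full loss = 92 µM tetraoctylammonium bromide; nearly all actives have a fitted effect of over 55% in size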
[14] = Cell Viability - LYMP2-016 (AID 984)
Procedure, shortened: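 Human lymphoblastoid cells (LYMP2-016), 2500/well in complete medium, preincubated 5 hr at 37 C, then compound-treated 24 hr at 37 C. Intracellular ATP read by CellTiter-Glo luminescence after 30 min at room temperature; AC50 from Hill-equation concentration-response fits.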

[15] = Cell Viability - LYMP2-018 (AID 985);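 note: compound exposure lasted 24 hr at 37 °C; plate controls were DMSO only for no effect and tetraoctylammonium bromide at 92 µM for full effect; nearly all actives have a fitted effect of over 50% in size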
Procedure, shortened: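 Luminescent ATP signal (CellTiter-Glo, read after 30 min at room temperature) reports viable cells after 24 hr compound treatment at 37 C. Concentration-response data were fitted to the standard Hill equation for AC50.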

[16] = Cell Viability - LYMP2-020 (AID 986)
Procedure, shortened: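 Luminescent ATP signal (CellTiter-Glo, 30 min at room temperature) is the read-out after 24 h compound treatment of lymphoblastoid cells at 37 C. AC50 values come from Hill-equation fits across concentrations.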

[17] = Cell Viability - LYMP2-022 (AID 987)
Procedure, shortened: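 qHTS: human lymphoblastoid cells 2500/well; 5 hr 37 C; cpd added; 24 hr 37 C; CellTiter-Glo, 30 min RT; luminescence. AC50 via Hill fit; tetraoctylammonium bromide positive ctrl.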

[18] = Cell Viability - LYMP2-024 (AID 988)
Procedure, shortened: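 Steps: seed 2500 cells/well, 5 hr 37 C; add compound, 24 hr 37 C; add CellTiter-Glo, 30 min room temperature; read luminescence. AC50 derived by Hill modelling of concentration-dependent ATP loss.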

[19] = qHTS assay for small molecule agonists of the antioxidant response element (ARE) signaling pathway measured by Nrf2-dependant transcriptional activity - cell viability counter screen (AID 720653; active = well fitted curve in the direction sought with a large enough effect in the repeat runs; an effect the other way counts as inactive or inconclusive; note: % is set by controls: 0 for no effect and ±100 for the full control effect); conditions: ARE-bla HepG2 viability, CellTiter-Glo ATP luminescence, 16 h; max response: stronger effect = lower value
Procedure, shortened: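 ARE-bla HepG2 cells treated with compounds for 16 h at 37C; this counter screen measures viability as intracellular ATP by CellTiter-Glo luminescence after 30 min at room temperature.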

[20] = qHTS assay for cell viability of HEK293 cells (AID 743288); conditions: ATP luminescence (CellTiter-Glo), 18 h; max response: stronger effect = lower value; note: % is set by controls: 0 for no effect and ±100 for the full control effect; nearly all actives have a fitted effect of over 50% in size
Procedure, shortened: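 Parental HEK293 cells were seeded at 2,000 cells/well, rested at least 5 h at 37 C, then exposed to compounds in DMSO for 18 h at 37 C. Viability was read as ATP-dependent luciferase luminescence after 30 min at room temperature.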

C=Cc1ccccc1Cl
inactive: Potency [1] | Potency [2] | Potency [3] | Potency [4] | Potency [5] | Potency [6] | Potency [7] | Potency [8] | Potency [9] | Potency [10] | Potency [11] | Potency [12] | Potency [13] | Potency [14] | Potency [15] | Potency [16] | Potency [17] | Potency [18] | max response [19] -2.6% | max response [20] 6.21%

OCCNCCO
inactive: Potency [1] | Potency [2] | Potency [3] | Potency [4] | Potency [5] | Potency [6] | Potency [7] | Potency [8] | Potency [9] | Potency [10] | Potency [11] | Potency [12] | Potency [13] | Potency [14] | Potency [15] | Potency [16] | Potency [17] | Potency [18] | max response [19] 2.63% and -10.1% | max response [20] 2.85% and -11.3%

O=C(O)c1ccc(O)cc1O
inactive: Potency [1] | Potency [2] | Potency [3] | Potency [4] | Potency [5] | Potency [6] | Potency [7] | Potency [8] | Potency [9] | Potency [10] | Potency [11] | Potency [12] | Potency [13] | Potency [14] | Potency [15] | Potency [16] | Potency [17] | Potency [18] | max response [19] 4.94% and 4% | max response [20] -11.1% and 9.9%

O=NO
inactive: Potency [1] | Potency [2] | Potency [3] | Potency [4] | Potency [5] | Potency [6] | Potency [7] | Potency [8] | Potency [9] | Potency [10] | Potency [11] | Potency [12] | Potency [13] | Potency [14] | Potency [15] | Potency [16] | Potency [17] | Potency [18] | max response [19] -5.36% and 6.29% | max response [20] 0.172% and -0.275%

Cc1c(N=C=O)cccc1N=C=O
inactive: Potency [1] | Potency [2] | Potency [3] | Potency [4] | Potency [5] | Potency [6] | Potency [7] | Potency [8] | Potency [9] | Potency [10] | Potency [11] | Potency [12] | Potency [13] | Potency [14] | Potency [15] | Potency [16] | Potency [17] | Potency [18] | max response [19] 0.551% and 0.668% | max response [20] 8.57% and -7.81%
